Measured values reported in PubChem BioAssay (EPA / NIEHS).
Results filed as inconclusive are left out. Calls of active or inactive are those of the source. Rule for the calls, unless noted: active = hit-call score of the fitted dose curve at least 0.9, where 1 is the maximum; inconclusive = response in the unintended direction; inactive = score below 0.9. Where a SMILES comes first, the peptide text is derived from it. Bridges are numbered along the chain shown (N, C = ends). [ ]: non-standard residue; d: D form. hArg = N=C(N)NCCCC[C@H](N)C(=O)O; Mpa = O=C(O)CCS

Columns and labels:
[1] = target: Cellular tumor antigen p53 (Homo sapiens) (UniProt P04637); experiment: TOX21_p53_BLA_p3_ratio: Tox21 HCT-116 p53 Agonism Beta-lactamase Assay, Ratio, Phase 3 (AID 2283596)
Cellular tumor antigen p53 (Homo sapiens), sequence (P04637 whole entry, looked up): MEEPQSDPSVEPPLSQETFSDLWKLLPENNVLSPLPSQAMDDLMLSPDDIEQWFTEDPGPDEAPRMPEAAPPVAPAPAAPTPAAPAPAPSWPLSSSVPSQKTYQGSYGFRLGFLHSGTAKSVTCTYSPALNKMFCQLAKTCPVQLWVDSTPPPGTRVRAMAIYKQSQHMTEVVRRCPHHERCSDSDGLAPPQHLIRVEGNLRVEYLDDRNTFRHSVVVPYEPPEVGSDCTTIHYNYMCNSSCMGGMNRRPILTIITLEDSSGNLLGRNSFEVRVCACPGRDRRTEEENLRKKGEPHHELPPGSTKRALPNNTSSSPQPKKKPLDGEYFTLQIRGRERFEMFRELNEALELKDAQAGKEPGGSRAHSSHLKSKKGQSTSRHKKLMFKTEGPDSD
In short: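 HCT116 p53-bla cells (4000/well) given compound in DMSO (217-fold dilution) after 5 h, incubated 16 h at 37C. CCF4-AM substrate 2 h at room temperature; 460/530 nm emission ratio, gain fitted against DMSO.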

[2] = target: Cellular tumor antigen p53 (Homo sapiens) (UniProt P04637); experiment: TOX21_p53_BLA_p5_ratio: Tox21 HCT-116 p53 Agonism Beta-lactamase Assay, Ratio, Phase 5 (AID 2283599)
In short: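 HCT-116 cells carrying a p53-inducible beta-lactamase reporter were seeded at 4000 cells/well and dosed after 5 h with compound in DMSO (217-fold dilution). After 16 h at 37C, CCF4-AM substrate was added for 2 h, and the 460/530 nm emission ratio was scored as gain-of-signal versus DMSO.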

[3] = TOX21_p53_BLA_p4_viability: Viability Assessment in the Tox21 HCT-116 p53 Agonism Beta-lactamase Assay, Phase 4 (AID 2283597);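 note: hits lower the luminescence signal meaning cytotoxicity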
In short: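 HCT116 p53-bla cells (4000/well) rested 5 h at 37C, then received compounds in DMSO (217-fold dilution) for 16 h at 37C, 5% CO2. CellTiter-Glo was added after the CCF4-AM read, and luminescence was read after 30 min at room temperature.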

[4] = TOX21_p53_BLA_p5_viability: Viability Assessment in the Tox21 HCT-116 p53 Agonism Beta-lactamase Assay, Phase 5 (AID 2283600)
In short: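 Cells were plated at 4000/well, rested 5 h at 37C, then given compounds in DMSO (217-fold dilution) for 16 h at 37C, 5% CO2. Following the CCF4-AM beta-lactamase read, CellTiter-Glo was added and luminescence was read after 30 min at room temperature.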

[5] = target: Cellular tumor antigen p53 (Homo sapiens) (UniProt P04637); experiment: TOX21_p53_BLA_p4_ratio: Tox21 HCT-116 p53 Agonism Beta-lactamase Assay, Ratio, Phase 4 (AID 2283601)
In short: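 HCT116 cells carrying an inducible beta-lactamase reporter were plated at 4000 cells/well, rested 5 h, then exposed to compounds in DMSO (217-fold dilution) for 16 h at 37C. CCF4-AM substrate was loaded 2 h at room temperature; 460/530 nm emission ratio scored gain-of-signal versus DMSO.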

PGR (gene 5241) [6] = target: PGR (gene 5241) (UniProt P06401); experiment: TOX21_PR_BLA_Followup_Agonist_ratio: Tox21 HEK293 Progesterone Receptor (PR) Agonism Beta-lactamase Follow-Up Assay, Ratio (AID 2283933)
PGR (gene 5241), sequence (P06401 whole entry, looked up): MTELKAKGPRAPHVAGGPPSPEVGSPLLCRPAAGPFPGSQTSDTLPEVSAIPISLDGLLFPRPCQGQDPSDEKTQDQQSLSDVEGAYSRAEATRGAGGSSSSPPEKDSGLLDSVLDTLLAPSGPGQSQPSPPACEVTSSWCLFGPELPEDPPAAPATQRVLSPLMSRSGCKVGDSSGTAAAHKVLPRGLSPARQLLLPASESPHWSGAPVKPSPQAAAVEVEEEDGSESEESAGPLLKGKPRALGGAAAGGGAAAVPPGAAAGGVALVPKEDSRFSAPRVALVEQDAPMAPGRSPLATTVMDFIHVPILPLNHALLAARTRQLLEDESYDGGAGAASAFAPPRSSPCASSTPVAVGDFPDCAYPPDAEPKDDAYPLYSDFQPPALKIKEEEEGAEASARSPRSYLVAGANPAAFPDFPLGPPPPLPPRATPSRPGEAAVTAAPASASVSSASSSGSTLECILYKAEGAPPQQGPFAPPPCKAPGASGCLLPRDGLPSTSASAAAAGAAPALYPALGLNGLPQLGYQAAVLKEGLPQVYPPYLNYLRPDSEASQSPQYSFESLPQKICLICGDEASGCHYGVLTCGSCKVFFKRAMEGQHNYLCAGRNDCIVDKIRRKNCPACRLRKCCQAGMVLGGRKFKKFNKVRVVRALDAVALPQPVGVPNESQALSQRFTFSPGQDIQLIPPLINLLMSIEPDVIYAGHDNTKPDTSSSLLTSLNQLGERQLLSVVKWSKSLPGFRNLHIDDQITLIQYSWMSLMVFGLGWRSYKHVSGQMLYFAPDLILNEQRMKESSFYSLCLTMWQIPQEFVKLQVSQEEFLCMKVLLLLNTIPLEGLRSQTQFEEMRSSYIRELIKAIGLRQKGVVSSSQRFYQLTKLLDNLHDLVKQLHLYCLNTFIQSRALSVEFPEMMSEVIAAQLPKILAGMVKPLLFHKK
In short: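 PR-UAS-bla HEK293T cells in medium with 2% charcoal-stripped FBS were dosed after 6 h plating and incubated 16 h at 37C. LiveBLAzer FRET substrate was added for 2 h at room temperature. Cleaved/uncleaved substrate ratio fitted against DMSO; CellTiter-Glo viability run in the same wells.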

PGR (gene 5241) [7] = target: PGR (gene 5241) (UniProt P06401); experiment: TOX21_PR_BLA_Followup_Antagonist_ratio: Tox21 HEK293 Progesterone Receptor (PR) Antagonism Beta-lactamase Follow-Up Assay, Ratio (AID 2283934)
In short: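 PR-UAS-bla HEK293T cells, 3,000/well in 2% charcoal-stripped FBS, given compound plus 1nM R5020 agonist for 16 hr at 37C. Beta-lactamase FRET substrate 2 hours, ratio cleaved/uncleaved fluorescence; viability by CellTiter-Glo in same wells.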

PGR (gene 5241) [8] = target: PGR (gene 5241) (UniProt P06401); experiment: TOX21_PR_LUC_Followup_Agonist: Tox21 HEK293 Progesterone Receptor (PR) Agonism Luciferase Follow-Up Assay (AID 2283937; active = hit-call score of the fitted dose curve at least 0.9, where 1 is the maximum; inactive = score below 0.9)
In short: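 HEK293-PR-A-luc cells, conditioned 5 days in 10% charcoal-stripped FBS medium, seeded 3,000/well for 5 h, then compound-treated 16 h at 37C. ONE-Glo luminescence read after 30 min at room temperature; gain of signal versus DMSO.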

PGR (gene 5241) [9] = target: PGR (gene 5241) (UniProt P06401); experiment: TOX21_PR_LUC_Followup_Antagonist: Tox21 HEK293 Progesterone Receptor (PR) Antagonism Luciferase Follow-Up Assay (AID 2283938);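 note: curve fitted upward as signal gain over DMSO baseline despite antagonist label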
In short: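 HEK293-PR-A-luc cells were precultured 5 days in medium with 10% charcoal-stripped FBS, seeded 3,000/well, then exposed to compounds in DMSO for 16 h at 37C. Luciferase was read by ONE-Glo luminescence after 30 min at room temperature.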

Measured: AC50

CC#N
inactive: [1] | [2]

O=C(O)[C@H]1CN(C/C=C/P(=O)(O)O)CCN1
inactive: [1] | [3] | [4] | [5]

COc1ccc(NS(=O)(=O)c2ccc(N)cc2)nn1
inactive: [1] | [2] | [4] | [5]

CC#CCC(C)[C@H](O)/C=C/[C@@H]1[C@H]2C/C(=C/CCCC(=O)O)C[C@H]2C[C@H]1O (stereo not given in full)
inactive: [1] | [3] | [5]

Clc1ccc2nsnc2c1NC1=NCCN1
inactive: [1] | [2] | [4] | [5]

C=Cc1ccccn1
inactive: [1] | [3] | [5]

S=C(SSSSSSC(=S)N1CCCCC1)N1CCCCC1
inactive: [1] | [3] | [4] | [5]

O=Nc1ccc(NO)cc1
inactive: [1] | [2] | [4] | [5]

OCCOc1ccc(OCCO)cc1
inactive: [1] | [3] | [4] | [5]

CC(C)C[C@@H](N)C(=O)O
inactive: [1] | [2] | [5]

O=c1[nH]cnc2c1ncn2[C@@H]1O[C@H](CO)[C@@H](O)[C@H]1O
inactive: [1] | [2] | [5]

C1=C\CC/C=C\CC/1
inactive: [1] | [4] | [5]

NS(=O)(=O)c1cc2c(cc1Cl)NC(Cc1ccccc1)NS2(=O)=O (stereo not given)
inactive: [1] | [4] | [5]

NC(=O)[C@@H]1CSSCCC(=O)N[C@@H](CCCCN=C(N)N)C(=O)NCC(=O)N[C@@H](CC(=O)O)C(=O)N[C@H](Cc2c[nH]c3ccccc23)C(=O)N2CCC[C@H]2C(=O)N1 ([Mpa][hArg]GD[dW]PC-NH2; disulfide 1-7)
inactive: [1] | [2] | [5]

CCc1c(C)[nH]c2c1C(=O)C(CN1CCOCC1)CC2 (stereo not given)
inactive: [1] | [5]

CCOc1ccc2ccccc2c1C(=O)N[C@@H]1C(=O)N2[C@@H]1SC(C)(C)[C@@H]2C(=O)O
inactive: [1] | [2] | [5]

C[C@@H](O)C(=O)O
inactive: [1] | [2] | [5]

ClC/C=C\CCl
inactive: [1] | [5]

Cc1ccc(C(=O)c2ccc(CC(=O)O)n2C)cc1
inactive: [1] | [5]

CCOC(=O)C1=C(C)NC(C)=C(C(=O)OC)C1c1cccc(Cl)c1Cl (stereo not given)
active: PGR (gene 5241) [7] 14.7 µM | PGR (gene 5241) [9] 13.4 µM
not listed: [3] | [4]
inactive: all other assays above

CN1[C@@H]2CC[C@H]1CC(OC(=O)c1c[nH]c3ccccc13)C2 (stereo not given in full)
inactive: [1] | [5]

CC(=O)c1ccc(C(C)=O)cc1
inactive: [1] | [4]

CC(C)(C)N(CCO)CCO
inactive: [1] | [5]

O=C(O)Cc1csc(-c2ccc(Cl)cc2)n1
inactive: [1] | [2] | [5]
